# Data as given in PubChem BioAssay AID504652 (National Center for Advancing Translational Sciences (NCATS), 2011).
# “And” between values parts separate entries of the source, which are not always exact repeats. Equal entries are not always repeated. Screen size: about 360,000 compounds; about 11,000 (3.1%) were called active. Rule as the data show it: active = activity change below about -30%; inactive = the rest. Only a selection was taken, and actives are over-represented in it overall.
# Molecular target: D(1A) dopamine receptor (Homo sapiens) (UniProt P21728)
# Assay: Antagonist of Human D 1 Dopamine Receptor: qHTS
# Conditions: HEK293 TREx D1 cells, calcium flux, dopamine EC80; at 10 µM; hits give low values
# Summary of the method: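 Kinetic fluorescence of a calcium dye serves as the read-out. D1-expressing Hek293 Trex cells, induced overnight at 30 C, are exposed to compound for 180 s before an EC80 dopamine addition, then read 180 s further.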
# % is scaled to controls: 0 for no effect and ±100 for the full control effect.
# Sequence of D(1A) dopamine receptor (Homo sapiens) (P21728 whole entry, looked up): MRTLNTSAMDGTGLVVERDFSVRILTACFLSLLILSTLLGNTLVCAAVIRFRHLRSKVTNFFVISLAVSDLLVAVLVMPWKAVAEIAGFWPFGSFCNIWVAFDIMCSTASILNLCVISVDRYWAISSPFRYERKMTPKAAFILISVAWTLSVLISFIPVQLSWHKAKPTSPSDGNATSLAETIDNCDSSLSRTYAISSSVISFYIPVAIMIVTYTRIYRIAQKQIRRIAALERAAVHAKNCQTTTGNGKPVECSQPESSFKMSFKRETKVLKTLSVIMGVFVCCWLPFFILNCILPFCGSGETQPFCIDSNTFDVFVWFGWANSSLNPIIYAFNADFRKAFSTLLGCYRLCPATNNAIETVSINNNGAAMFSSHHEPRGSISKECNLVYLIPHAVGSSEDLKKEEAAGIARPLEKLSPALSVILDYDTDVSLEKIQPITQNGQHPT
row,SMILES,"activity change, negative = inhibition"
1,COc1ccc(OCC(=O)OCC(=O)Nc2ccc(S(=O)(=O)N3CCCCC3)cc2)cc1,-15.5% (inactive)
2,O=C(NCc1ccco1)c1nc2ncccn2n1,8.67% (inactive)
3,COc1cc2nc(NCC(C)c3ccccc3)n3nc(-c4ccccc4)nc3c2cc1OC (configuration not stated),-4.86% (inactive)
4,Cc1cccc(-n2ncc(C(=O)N3CCN(c4ccc(Cl)cc4)CC3)c2C2CCN(C(=O)OC(C)(C)C)CC2)c1,1.41% (inactive)
5,Cc1ccccc1-c1n[nH]c(=S)n1/N=C/c1ccc(-c2ccccc2Br)o1,-0.652% (inactive)
6,COc1ccc(N2C(=O)CSC23C(=O)N(Cc2cccc(F)c2)c2ccccc23)cc1Cl (configuration not stated),-0.577% (inactive)
7,COc1ccccc1-c1nnc(C2CCN(C(=O)c3ccc(Cl)cc3)CC2)o1,-12.2% (inactive)
8,COc1ccc(-c2nnc(SCC(=O)Nc3ccc(C(C)C)cc3)nc2-c2ccc(OC)c(OC)c2)cc1OC,-19.7% (inactive)
9,COc1cccc(C2/C(=C(/O)c3ccc(F)cc3)C(=O)C(=O)N2CCN(C)C)c1 (configuration not stated),-3.01% (inactive)
10,COc1cccc(-c2nnc(SCC(=O)N3CCC(C)CC3)o2)c1,2.47% (inactive)
11,CCn1cc(C(=O)NCCO)c(=O)c2cc(F)c(N3CCN(C)CC3)cc21,-5.03% (inactive)
12,COC(=O)CC1=NN(c2ccccc2)C(=O)C1,-33.1% (active)
13,CCN(c1ccccc1)S(=O)(=O)c1cc(C(=O)NCc2ccccn2)ccc1C,-89.3% (active)
14,O=C(COc1ccc(Cl)cc1)NCCS(=O)(=O)N1CCN(c2ccc(F)cc2)CC1,-39.2% (active)
15,CCN(c1ccccc1)S(=O)(=O)c1cccc(C(=O)NCc2ccccc2CN2CCOCC2)c1,-31.4% (active)
16,O=C(NCCc1csc(-c2ccc(C(F)(F)F)cc2)n1)C(=O)Nc1ccc(F)c(Cl)c1,-0.398% (inactive)
17,Cc1c(Cl)cccc1NC(=O)Cn1cc(C(=O)c2cccs2)c2ccccc21,-23.5% (inactive)
18,O=C(Nc1c2c(nn1-c1cccc(Cl)c1)CS(=O)(=O)C2)c1cccs1,-16.2% (inactive)
19,Cn1cc(S(=O)(=O)N2CCCCCC2)cc1C(=O)N1CCN(c2ccc(F)cc2)CC1,5.3% (inactive)
20,CCOC(=O)c1cc(-c2ccc(OC)c(S(=O)(=O)Nc3ccc(OC)cc3OC)c2)on1,-13.6% (inactive)
21,CCc1cccc(C)c1Nc1c(-c2ccc(N(C)C)cc2)nc2ncccn12,6.48% (inactive)
22,COc1cc(CCC(=O)N2CCN(c3ccccc3Cl)CC2)cc(OC)c1OC,-35% (active)

row,SMILES,"activity change, negative = inhibition"
1,C=CCOc1ccc(Cl)cc1CNCCCN1CCOCC1,-32.4% (active)
2,Cc1cc(C)c(NC(=O)CSc2nc3nccnc3c(=O)n2CCc2c[nH]c3ccccc23)c(C)c1,1.52% (inactive)
3,CCN1CCN(CCCNC(=O)c2cnn(-c3ccc(C)cc3C)c2C2CCN(C(=O)OC(C)(C)C)CC2)CC1,6.05% (inactive)
4,COc1ccccc1NC(=O)c1sc2nc(C)c(C(=O)Nc3ccc(Cl)cc3)c(-c3ccc(Br)cc3)c2c1N,-7.07% (inactive)
5,CCOc1ccc(CNCCSc2nnnn2C)cc1,-2.56% (inactive)
6,COc1ccccc1CSc1ncc(-c2ccc([N+](=O)[O-])cc2)[nH]1,-37.4% (active)
7,CCOC(=O)Cn1c(=O)n(-c2ccccc2OC)c2nc(-c3cccc(F)c3)nc(C(N)=O)c21,-25% (inactive)
8,COc1ccc(OC)c(NC(=O)CN2CCCN(Cc3cc(C)ccc3C)S2(=O)=O)c1,2.17% (inactive)
9,Cc1ccc(-c2noc(CSc3nnc(-c4ccc(Cl)cc4)n3C)n2)cc1,0.344% (inactive)
10,COc1ccc(OCCNC(=O)c2cc(C3CC3)nc3c2cnn3C(C)C)cc1,-8.1% (inactive)
11,CC(C)(C)N(Cc1ccccc1)C(=O)c1ccncc1,1.43% (inactive)
12,COCCCNC(=O)c1ccc(NC(=O)c2nsc3ccccc23)cc1,-4.68% (inactive)
13,c1cnn(-c2cc(N3CCOCC3)ncn2)c1,3.42% (inactive)
14,COc1ccc(OC)c(-c2nc(C(N)=O)c3c(n2)n(-c2ccc4c(c2)OCO4)c(=O)n3C)c1,-6.79% (inactive)
15,CCCN(CCC)C(=O)Cn1c(=O)n(-c2ccc(Cl)cc2)c(=O)c2c3c(sc21)CCCCC3,10.1% (inactive)
16,COC(=O)c1ccc(Nc2ncnc3sccc23)cc1,-42.9% (active)
17,CCc1ccc(C(CNc2nc(C(F)(F)F)nc3ccccc23)N(C)C)cc1 (configuration not stated),26.8% (inactive)
18,O=S(=O)(c1ccc(Br)cc1)c1nnn2c1nc(NC1CCCCCC1)c1sccc12,4.84% (inactive)
19,CCC(C(=O)N1CCN(S(=O)(=O)c2sc(C(=O)O)c(C)c2C(=O)O)CC1)c1ccccc1 (configuration not stated),-4.86% (inactive)
20,COc1ccc(CNc2ccc3c(c2)CCC3)cc1OC,9.59% (inactive)
21,O=C(CSCc1cnn(-c2ccccc2)c1-n1cccc1)NCc1ccccc1Br,7.2% (inactive)
22,CCOc1ccc(CCNC(=O)c2c(C)oc3ncn(C)c(=O)c23)cc1,3.92% (inactive)

row,SMILES,"activity change, negative = inhibition"
1,Cn1c(=O)c2c(nc(SCC(=O)Nc3ccc(F)cc3)n2Cc2ccc(Cl)cc2)n(C)c1=O,-3.1% (inactive)
2,Cn1c(=O)c2c(nc(SCC(=O)Nc3ccc(F)cc3)n2Cc2ccccc2)n(C)c1=O,6.42% (inactive)
3,CCCCC(CC)CNC(=O)C1CCN(S(=O)(=O)c2cccc3nsnc23)CC1 (configuration not stated),5.74% (inactive)
4,CN(C)c1ccc(-n2cccc2/C=C2/SC(=Nc3ccc(F)cc3)NC2=O)cc1,-42.9% (active)
5,COc1cccc(C(=O)NC2=NC(c3ccc(N(C)C)cc3)CC(=O)N2)c1 (configuration not stated),-6.47% (inactive)
6,Cc1cccc(CC(=O)Nc2c3c(nn2-c2cccc(Cl)c2)CS(=O)C3)c1 (configuration not stated),-0.884% (inactive)
7,CC1CCCN(c2csc3ccc(F)cc3c2=O)C1 (configuration not stated),-8.32% (inactive)
8,COC(=O)c1ccccc1NC(=O)c1ccc2c(=O)n3c(nc2c1)CCCCC3,5.25% (inactive)
9,CCn1c(SCc2cc(=O)n3ccsc3n2)nc2ccccc21,-2.02% (inactive)
10,Cc1cc(OC(C)C(=O)Nc2sc3c(c2C(N)=O)CCCC3)ccc1Cl (configuration not stated),3.29% (inactive)
11,CC(=O)NCCn1c(SCC(=O)Nc2ccc(C)cc2)nc2ccccc2c1=O,1.17% (inactive) and -18.8% (inactive)
12,O=C(Cc1ccc(Cl)cc1)NCC(c1cccs1)S(=O)(=O)c1ccc(Cl)cc1 (configuration not stated),4.53% (inactive)
13,CCOc1ccc(Nc2nc3c(S(=O)(=O)c4cccc(Cl)c4)nnn3c3ccsc23)cc1,-38.1% (active)
14,O=C(CSc1ccc([N+](=O)[O-])cn1)Nc1ccc(N2CCOCC2)cc1,0.609% (inactive)
15,Cc1ccc(Cl)cc1NC(=O)COC(=O)CC(C)(C)C,4.47% (inactive)
16,COc1cccc(-n2cc(C(=O)NCc3cccc(Cl)c3)c3ccccc3c2=O)c1,-9.19% (inactive)
17,Cc1ccccc1CN1CCC(CNC(=O)c2cc3ccc4cccnc4c3[nH]2)CC1,-3.23% (inactive)
18,O=C(CN1c2ccccc2S(=O)(=O)c2ccccc21)Nc1cccc(C(F)(F)F)c1,-3.23% (inactive)
19,O=C(Nc1ccc2nc(SCCOc3ccccc3)sc2c1)c1ccco1,-3.21% (inactive)
20,Cc1cccc(NC(=O)CN(c2ccc(C(C)C)cc2)S(=O)(=O)c2c(C)nn(C)c2C)c1C,-5.46% (inactive)
21,CCOC(=O)C1=C(CSc2nccn2C)NC(=O)NC1c1ccc(OC)cc1 (configuration not stated),-35% (active)
22,COc1ccc(-c2cc(-c3nc(-c4cc(OC)c(OC)c(OC)c4)no3)[nH]n2)c(OC)c1,27% (inactive)

row,SMILES,"activity change, negative = inhibition"
1,Cc1ccc2c(cnn2C(=O)CCC(=O)NC2CCCC2)c1,-47.2% (active)
2,CCCNC(=O)C(CC)n1nc(CC)n2c(cc3oc(C)cc32)c1=O (configuration not stated),5.42% (inactive)
3,O=C(NCCCN1CCCC1=O)c1ccc(S(=O)(=O)Nc2ccccc2)cc1,4.25% (inactive)
4,Cc1c(CN2CCC(CO)(CCOc3ccccc3)CC2)[nH]c2ccc(Cl)cc12,-2.77% (inactive)
5,COc1ccc(N2CCN(c3cc(C)nc4nncn34)CC2)cc1,-2.83% (inactive)
6,COc1ccc(-n2c(SCC(N)=O)nc3c(oc4ccccc43)c2=O)cc1,10.8% (inactive)
7,O=C1CSc2ccc(S(=O)(=O)NCc3ccccc3)cc2N1,-44.7% (active)
8,Cn1nc(C(F)(F)F)c2cc(NC(=O)OCC(C)(C)C)sc21,-42.5% (active)
9,Cc1ccc(C(=O)NC2CCN(C#N)CC2)cc1,-16% (inactive)
10,CCCN(C(=O)Cn1ncc2c([nH]c3ccc(C)cc32)c1=O)c1ccccc1C,11.2% (inactive)
11,CCOC(=O)c1ccccc1NC(=O)c1sc2nc(-c3ccc(F)cc3)cn2c1C,6.46% (inactive)
12,CC1CCN(c2c(NCc3ccc(C(=O)NCc4ccccc4)cc3)c(=O)c2=O)CC1,-34.3% (active)
13,COc1ccc(OC)c(CNC(=O)CN2C(=O)CCn3nc(-c4cn(C)c5ccccc45)cc32)c1,9.51% (inactive)
14,COc1cc(NC(=O)CCn2nc(C)cc2C)cc(OC)c1OC,34.5% (inactive)
15,COC(=O)C1=CN(c2ccc(F)c(F)c2)C=C(C(=O)OC)C1c1ccc([N+](=O)[O-])cc1,13.5% (inactive)
16,CCc1cccc(C)c1NS(=O)(=O)c1ccc(-c2cc(C)no2)s1,24.4% (inactive)
17,OCc1cnc(SCc2ccc(F)cc2)n1Cc1ccc(F)cc1,-1.85% (inactive)
18,O=C(CSc1nc2ccccc2c(=O)n1CCCO)NC1CC1,8.77% (inactive)
19,O=CN1CCN(C(=O)c2ccc(Br)o2)CC1,-36.1% (active)
20,COC(=O)c1nc(NC(=O)c2ccc(C(C)(C)C)cc2)n[nH]1,-14.1% (inactive)
21,COc1ccccc1Nc1nc(N)nc(N)c1S(=O)(=O)c1ccccc1,3.62% (inactive)
